We go through 39 compounds from PubChem BioAssay (EPA / NIEHS).

SMILES strings stand for the structures. Calls of active or inactive are those of the source. How the source made its calls: active means hit-call score of the fitted dose curve at least 0.9, where 1 is the maximum; inactive means score below 0.9.

Sequence of CCAAT/enhancer-binding protein beta (Homo sapiens) (P17676 whole entry, looked up): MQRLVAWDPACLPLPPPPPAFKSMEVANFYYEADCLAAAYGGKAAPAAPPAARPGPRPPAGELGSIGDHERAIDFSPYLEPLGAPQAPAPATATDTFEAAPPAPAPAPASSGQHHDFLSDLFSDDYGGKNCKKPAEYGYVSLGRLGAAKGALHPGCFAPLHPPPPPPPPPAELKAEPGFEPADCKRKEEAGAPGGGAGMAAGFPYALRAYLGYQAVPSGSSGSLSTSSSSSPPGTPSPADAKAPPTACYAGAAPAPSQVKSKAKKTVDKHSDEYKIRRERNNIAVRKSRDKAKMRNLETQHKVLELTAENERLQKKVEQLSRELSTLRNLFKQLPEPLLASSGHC

Test system in one test: not listed separately
Put plainly: ATG_CRE_CIS: Attagene CIS-FACTORIAL HepG2 Assay for human cAMP Responsive Element (CRE) binding protein 3 (AID 2282926). To be noted: HepG2 CRE cis-reporter, Attagene multiplexed mRNA; actives raise or lower the signal. The method, boiled down: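 Readout: fluorescently labelled reporter transcripts resolved by capillary electrophoresis after RT-PCR, taken 24 h post-dosing in transfected HepG2. Endogenous transcription factor activity drives each cis-element reporter; gain or loss of signal fitted relative to DMSO control.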
`C[C@]12CC[C@H](O)CC1=CC[C@@H]1[C@@H]2CC[C@]2(C)C(=O)CC[C@@H]12`: the result was inactive.

With `CCOP(=S)(OCC)Oc1ccc(S(C)=O)cc1` (configuration not stated), the result was inactive.

As for `CC(C)c1cccc(C(C)C)c1O`, the result was inactive.

On to `COP(=S)(OC)Oc1c(Cl)cc(C)cc1Cl`, for which the result was inactive.

As for `COP(=O)(OC)O/C(=C\Cl)c1cc(Cl)c(Cl)cc1Cl`, the compound was classed as inactive.

In the case of `N#CCc1ccc(Cl)cc1`, the result was inactive.

As for `COc1cc2c(cc1OC)[C@@]13CCN4CC5=CCO[C@H]6CC(=O)N2[C@H]1[C@H]6[C@H]5C[C@H]43`, the outcome was inactive.

In the case of `O=C1CCCN1`, the outcome was inactive.

With `O=C1C(Cl)=C(Cl)C(=O)c2ccccc21`, the compound was called inactive.

With `ClC(Cl)=C(Cl)C(Cl)=C(Cl)Cl`, the AC50 – broadly, the concentration giving half of the maximal activity seen – was 180 µM (active).

Take `NNC(=S)NN`: the compound was classed as inactive.

Turning to `CC1(C)Cc2cccc(O)c2O1`, the compound was called inactive.

Consider `CC(C)C1CCC(Cc2ccc(Cl)cc2)C1(O)Cn1cncn1` (configuration not stated), for which the call was inactive.

As to `Cc1cc(=O)[nH]o1`, the compound was classed as inactive.

Consider `CCC1(c2ccc(N)cc2)CCC(=O)NC1=O` (configuration not stated), for which the compound was called inactive.

On to `Nc1cccc2ccccc12`, for which the call was inactive.

As for `COP(=S)(OC)Oc1ccc(Sc2ccc(OP(=S)(OC)OC)cc2)cc1`, the call was inactive.

As to `CCCCCCCCC(=O)NCc1ccc(O)c(OC)c1`, the compound was classed as inactive.

For `ClC1=C(Cl)[C@]2(Cl)[C@H]3[C@H]([C@H]4C=C[C@H]3C4)[C@@]1(Cl)C2(Cl)Cl`, the result was inactive.

In the case of `CC(=[OH+])/C=C(/C)[O-].CC(=[OH+])/C=C(/C)[O-].CC(=[OH+])/C=C(/C)[O-].[Al]`, the compound was called inactive.

In the case of `ClCc1ccccn1`, the AC50 is 67.5 µM (active).

Consider `CCCCP(CCCC)CCCC`, for which the call was inactive.

`C(=NC1CCCCC1)=NC1CCCCC1`: the outcome was inactive.

With `COC(=O)Cc1ccccc1`, the call was inactive.

Turning to `CCOP(=S)(OCC)Oc1nc(Cl)c(Cl)cc1Cl`, the outcome was inactive.

With `C[C@H]1CCCC(=O)CCC/C=C/c2cc(O)cc(O)c2C(=O)O1`, the compound was called inactive.

For `O=C(Cl)c1ccc(Cl)cc1`, the outcome was inactive.

`C=CC(=O)N(C)C`: the compound was classed as inactive.

On to `COc1ccc(C=O)cc1OC`, for which the outcome was inactive.

In the case of `CCOC(=O)Nc1cccc(OC(=O)Nc2ccccc2)c1`, the call was inactive.

For `OCC(O)CCl` (configuration not stated), the result was inactive.

With `COP(=S)(OC)Oc1cc(Cl)c(Cl)cc1Cl`, the compound was classed as inactive.

On to `CCC(C)c1cccc(C(C)CC)c1O` (configuration not stated), for which the result was inactive.

In the case of `COC[C@H](C)N(C(=O)CCl)c1c(C)csc1C`, the call was inactive.

`NC(=S)Nc1ccccc1`: the result was inactive.

`COC(=O)c1sccc1S(=O)(=O)NC(=O)Nc1nc(C)nc(OC)n1`: the result was inactive.

Turning to `CC(C#N)CCC#N` (configuration not stated), the compound was called inactive.

Take `CCNc1nc(NC(C)(C)C)nc(SC)n1`: the call was inactive.

In the next test the target is CCAAT/enhancer-binding protein beta (Homo sapiens) (UniProt P17676). Put plainly: ATG_C_EBP_CIS: Attagene CIS-FACTORIAL HepG2 Assay for human CCAAT/Enhancer Binding Protein (C/EBP) beta (AID 2282927). To be noted: HepG2 Attagene cis-factorial transcription factor reporter; actives raise or lower the signal. The procedure, abridged:
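Transiently transfected HepG2 (MRTU library, endogenous TF-driven promoters); 24 h dosing; total RNA → oligo(dT) RT → PCR → 6-FAM primer extension → HpaI digest → CE; fit bidirectionally vs DMSO.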
Consider `C[C@]12CC[C@H](O)CC1=CC[C@@H]1[C@@H]2CC[C@]2(C)C(=O)CC[C@@H]12`, for which the outcome was inactive.

Consider `CCOP(=S)(OCC)Oc1ccc(S(C)=O)cc1` (configuration not stated), for which the outcome was inactive.

As to `CC(C)c1cccc(C(C)C)c1O`, the result was inactive.

In the case of `COP(=S)(OC)Oc1c(Cl)cc(C)cc1Cl`, the result was inactive.

Regarding `COP(=O)(OC)O/C(=C\Cl)c1cc(Cl)c(Cl)cc1Cl`, the outcome was inactive.

For the compound `N#CCc1ccc(Cl)cc1`, the result was inactive.

Turning to `COc1cc2c(cc1OC)[C@@]13CCN4CC5=CCO[C@H]6CC(=O)N2[C@H]1[C@H]6[C@H]5C[C@H]43`, the outcome was inactive.

With `O=C1CCCN1`, the outcome was inactive.

Consider `Cc1ccc2ccccc2c1C`, for which the result was inactive.

For `O=C1C(Cl)=C(Cl)C(=O)c2ccccc21`, the outcome was inactive.

In the case of `ClC(Cl)=C(Cl)C(Cl)=C(Cl)Cl`, the outcome was inactive.

In the case of `NNC(=S)NN`, the result was inactive.

As to `CC1(C)Cc2cccc(O)c2O1`, the outcome was inactive.

With `CC(C)C1CCC(Cc2ccc(Cl)cc2)C1(O)Cn1cncn1` (configuration not stated), the result was inactive.

With `Cc1cc(=O)[nH]o1`, the result was inactive.

As to `CCC1(c2ccc(N)cc2)CCC(=O)NC1=O` (configuration not stated), the result was inactive.

`Nc1cccc2ccccc12`: the outcome was inactive.

On to `COP(=S)(OC)Oc1ccc(Sc2ccc(OP(=S)(OC)OC)cc2)cc1`, for which the outcome was inactive.

On to `CCCCCCCCC(=O)NCc1ccc(O)c(OC)c1`, for which the outcome was inactive.

For the compound `ClC1=C(Cl)[C@]2(Cl)[C@H]3[C@H]([C@H]4C=C[C@H]3C4)[C@@]1(Cl)C2(Cl)Cl`, the result was inactive.

Take `CC(=[OH+])/C=C(/C)[O-].CC(=[OH+])/C=C(/C)[O-].CC(=[OH+])/C=C(/C)[O-].[Al]`: the result was inactive.

Turning to `ClCc1ccccn1`, the outcome was inactive.

Take `CCCCP(CCCC)CCCC`: the result was inactive.

On to `C(=NC1CCCCC1)=NC1CCCCC1`, for which the result was inactive.

Turning to `COC(=O)Cc1ccccc1`, the result was inactive.

For `CCOP(=S)(OCC)Oc1nc(Cl)c(Cl)cc1Cl`, the result was inactive.

`C[C@H]1CCCC(=O)CCC/C=C/c2cc(O)cc(O)c2C(=O)O1`: the result was inactive.

Regarding `O=C(Cl)c1ccc(Cl)cc1`, the outcome was inactive.

For `C=CC(=O)N(C)C`, the result was inactive.

Turning to `COc1ccc(C=O)cc1OC`, the outcome was inactive.

Turning to `CCOC(=O)Nc1cccc(OC(=O)Nc2ccccc2)c1`, the result was inactive.

As for `OCC(O)CCl` (configuration not stated), the outcome was inactive.

Regarding `COP(=S)(OC)Oc1cc(Cl)c(Cl)cc1Cl`, the outcome was inactive.

Turning to `CCC(C)c1cccc(C(C)CC)c1O` (configuration not stated), the outcome was inactive.

For the compound `COC[C@H](C)N(C(=O)CCl)c1c(C)csc1C`, the outcome was inactive.

With `NC(=S)Nc1ccccc1`, the result was inactive.

For `COC(=O)c1sccc1S(=O)(=O)NC(=O)Nc1nc(C)nc(OC)n1`, the result was inactive.

Take `CC(C#N)CCC#N` (configuration not stated): the outcome was inactive.

Turning to `CCNc1nc(NC(C)(C)C)nc(SC)n1`, the result was inactive.
